JMJD2A Tudor: qHTS Assay for Inhibitors of JMJD2A-Tudor Domain; Lysine-specific demethylase 4A (Homo sapiens), O75164; AlphaScreen JMJD2A-Tudor / H3K4me3 peptide binding; Potency, µM (top dose mostly 114 µM), for the others: at the highest dose activity change, negative = inhibition, hits mostly inhibitors; hit rate 4.4% among 390,000; also: potency is read from the fitted curve at half-maximal effect; % is scaled to controls: 0 for no effect and ±100 for the full control effect; nearly all actives have a fitted effect of over 50% in size
Target sequence (O75164 whole entry, looked up, the tested form may be a part): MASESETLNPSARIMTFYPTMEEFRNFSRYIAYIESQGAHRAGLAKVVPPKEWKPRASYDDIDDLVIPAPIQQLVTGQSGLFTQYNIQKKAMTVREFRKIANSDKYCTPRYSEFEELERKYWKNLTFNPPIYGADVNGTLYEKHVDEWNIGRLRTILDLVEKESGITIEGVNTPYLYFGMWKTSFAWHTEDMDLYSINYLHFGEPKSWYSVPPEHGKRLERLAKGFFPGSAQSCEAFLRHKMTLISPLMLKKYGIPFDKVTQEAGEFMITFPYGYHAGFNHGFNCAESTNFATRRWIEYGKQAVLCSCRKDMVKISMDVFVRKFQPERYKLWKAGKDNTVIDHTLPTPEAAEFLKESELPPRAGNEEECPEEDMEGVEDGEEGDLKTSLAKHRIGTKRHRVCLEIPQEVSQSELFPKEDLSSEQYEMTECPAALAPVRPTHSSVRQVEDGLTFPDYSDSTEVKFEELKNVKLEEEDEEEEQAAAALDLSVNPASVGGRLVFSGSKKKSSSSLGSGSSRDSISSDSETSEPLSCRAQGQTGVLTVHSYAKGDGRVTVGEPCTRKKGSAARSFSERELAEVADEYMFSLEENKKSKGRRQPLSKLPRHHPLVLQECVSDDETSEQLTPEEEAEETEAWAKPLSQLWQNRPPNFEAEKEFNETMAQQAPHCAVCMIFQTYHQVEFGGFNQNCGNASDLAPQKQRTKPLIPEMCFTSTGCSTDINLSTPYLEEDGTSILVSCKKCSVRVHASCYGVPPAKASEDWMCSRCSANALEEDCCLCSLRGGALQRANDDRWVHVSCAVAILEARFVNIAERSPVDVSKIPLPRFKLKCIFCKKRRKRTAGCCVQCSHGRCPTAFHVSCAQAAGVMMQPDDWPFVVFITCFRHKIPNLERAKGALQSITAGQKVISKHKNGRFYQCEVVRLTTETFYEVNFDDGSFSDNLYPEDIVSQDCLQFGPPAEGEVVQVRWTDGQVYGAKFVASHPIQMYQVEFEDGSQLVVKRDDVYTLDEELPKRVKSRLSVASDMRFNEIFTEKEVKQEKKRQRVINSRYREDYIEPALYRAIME
BAZ2B inh: qHTS Assay for Inhibitors of BAZ2B; Bromodomain adjacent to zinc finger domain protein 2B (Homo sapiens), Q9UIF8; AlphaScreen BAZ2B-H3K14Ac peptide displacement; Potency, µM (series often up to 114 µM), for the others: top-dose activity change, negative = inhibition, hits mostly inhibitors; hit rate 4.4% among 360,000; also: potency is read from the fitted curve at half-maximal effect; % is scaled to controls: 0 for no effect and ±100 for the full control effect; nearly all actives have a fitted effect of over 60% in size
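AlphaScreen displacement of biotin-H3(5-23)K14Ac peptide (50 nM final) from BAZ2B (50 nM final) in PBS pH 7.4, 0.01% Tween-20; complex preformed 30 min RT, then compounds (top 110 uM) 30 min RT, beads 20 min dark.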
G9a block: qHTS Assay for Inhibitors of Histone Lysine Methyltransferase G9a; hit rate 8.8% among 350,000; G9a H3K9 monomethylation, AlphaScreen, 2 h; Potency, µM (top dose mostly 102 µM), inactives show at the highest dose activity, negative = inhibition, actives largely listed as inhibitors; Histone-lysine N-methyltransferase EHMT2 (Homo sapiens), Q96KQ7; also: potency is read from the fitted curve at half-maximal effect; % is scaled to controls: 0 for no effect and ±100 for the full control effect; nearly all actives have a fitted effect of over 75% in size
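G9a (20 nM) preincubated 15 min RT with compounds, then 500 nM biotinylated H3K9 peptide and 20 uM SAM added; 2 h RT reaction. Monomethyl-H3K9 product detected by AlphaScreen with anti-H3K9me1 antibody, streptavidin donor and anti-rabbit IgG acceptor beads.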
CtBP-E1A blk: qHTS Assay for Inhibitors of the CtBP/E1A Interaction; CtBP / adenovirus E1A interaction (AlphaScreen); AlphaScreen GST-E1A/His-CtBP binding, 1536-well; hits give low values; activity change, % (no concentration beside the values); hit rate 0.49% among 340,000; AID 651724, 2012; in the data active = activity change below about -65%; inconclusive = mostly about -30% to -63%; also: % is scaled to controls: 0 for no effect and ±100 for the full control effect
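Steps: dispense buffer (Tris pH 8.0, NaCl 300 mM, TCEP 1 mM, BSA, Tween 20); add 5X protein mix (GST-E1A, His-CtBP, 125 nM each); pin 23 nL compound; 2 h at 37 °C, dark; add 5X beads (50 ug/mL); 1 h; read.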
HP1b chromo inh: HTS for Inhibitors of HP1-beta Chromodomain Interactions with Methylated Histone Tails | Chromobox protein homolog 1 (Homo sapiens), P83916 | AlphaScreen HP1-beta / biotin-H3K9me3 peptide binding | Potency, µM (highest dose often 114 µM), inactives show at the highest dose activity change, negative = inhibition, usual class: inhibitors | hit rate 0.56% among 390,000; also: potency is read from the fitted curve at half-maximal effect; nearly all actives have a fitted effect of over 70% in size
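AlphaScreen: HP1-beta (50 nM) preformed 30 min with biotin-H3(1-18)K9me3 peptide (50 nM) in PBS pH 7.4, 0.01% Tween-20. Compound added for 30 min at RT, then streptavidin donor/nickel chelate acceptor beads (10 ug/mL) for 30 min.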
Six1-Eya2 blk: qHTS Assay for Inhibitors of the Six1/Eya2 Interaction. AlphaScreen GST-Six1/His-Eya2 binding, biochemical; hits give low values. hit rate 0.56% among 360,000. activity change, % (no concentration beside the values); in the data active = activity change below about -65%; inconclusive = mostly about -30% to -63%; also: % is scaled to controls: 0 for no effect and ±100 for the full control effect
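Six1/Eya2 binding was read as AlphaScreen signal after compounds were pinned into GST-Six1 plus His-tagged Eya2 (5X stock 250/500 nM) in pH 8.0 Tris/NaCl/TCEP buffer, beads added, then incubated 1 h, 37 C, dark.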
Numbers without * were called inactive; ? = inconclusive; nt = not tested or not shown; [ ] = remark or other dose. This is a sample that favours compounds with a hit; in the whole collection about 10% have one here. Unless noted, calls follow the shape of the dose curve; as a rule, active = well fitted inhibition curve with a large enough effect; inconclusive = small, poorly fitted or top-dose-only effect; inactive = no such curve, though single readings can be large or run the other way.

SMILES	JMJD2A Tudor	BAZ2B inh	G9a block	CtBP-E1A blk	HP1b chromo inh	Six1-Eya2 blk
CC(=O)/C(=N\Nc1ccccc1)Sc1cccc2cccnc12	?	?	-6%[59 µM]	?	-7%	-24
COc1ccccc1Nc1nc(-c2ccc3c(c2)NC(=O)CO3)cs1	-21%	-30%	?	-6	33%	-22
COc1cccc(N=Nc2ccc3cccnc3c2O)c1	14µM*	13µM*	7.1µM*	nt	?	-91*
COc1ccc2nc(N(CCN(C)C)C(=O)c3ccc4ncsc4c3)sc2c1	nt	nt	nt	3	nt	-8
COc1ccccc1OCC(=O)Nc1nc(-c2ccc(Br)cc2)ns1	-11%	-2%	6%[59 µM]	nt	27%	nt
CSc1nc(-c2ccco2)cc(-c2ccccc2)c1C#N	-10%[11.4 µM]	24%	50µM*	16	161%	28
O=C(CNC(=O)c1ccccc1)NCCc1ccc(O)c(O)c1	nt	-19%	8.9µM*	nt	nt	nt
CCCN1CCC(=NNc2ccc(C(=O)O)cc2)CC1	-24%	?	7.9µM*	-3	23%	5
CCOc1cc(CNc2ccc(N3CCOCC3)cc2)cc(Br)c1OCC	20µM*	18µM*	25µM*	-67*	45µM*	-27
CCCC(=O)Nc1ccc(C(=O)NNC(=S)NC(=O)c2cccs2)cc1	-24%	1%	5%[0.0925 µM]	-6	29%	-5
CC(=O)/C=C\c1ccc(OC(=O)c2cccnc2)cc1	2%	-8%	nt	2	40%	-1
COc1cccc(C(=O)N2CCN(CCc3ccncc3)CC2)c1	-16%	-27%	3%[59 µM]	nt	45%	nt
COC(=O)C1=C(C)NC(C)=C(C(=O)OCCSc2ccccc2)C1C (stereo not given)	nt	nt	150%[59 µM]	nt	nt	nt
Cc1ccc(Nc2nc3ccccc3s2)cc1	-12%	-2%	7%[59 µM]	9	16%	6
COc1ccc(Br)cc1/C=C/C(=O)NCC(=O)O	-18%	-3%	0%	2	40%	-11
C=C(C)CCOC(=O)C(CC(=O)O)NCc1ccco1 (stereo not given)	35µM*	35µM*	11µM*	nt	-18%	-14
COc1ccc(C2NN=C(c3ccc(C)cc3)S2)cc1OC (stereo not given)	-4%	-5%	13µM*	-25	23%	4
Cc1cc(NC(=O)c2cccnc2)cc(-c2nc3cc(Cl)ccc3o2)c1O	-19%	16%	45%[59 µM]	nt	66%	nt
CCCN(c1ccccc1CC)S(=O)(=O)c1ccc2c(c1)CC(C)N2C(=O)C1CC1 (stereo not given)	-7%	-12%	-32%[59 µM]	nt	50%	nt
Cc1c(-n2c(O)c(C3=c4ccccc4=NC3=O)sc2=S)c(=O)n(-c2ccccc2)n1C	-6%	-31%	45µM*	-7	-12%	3
N#CC(C#N)=C1C=CC=CN1/C(=C\c1ccccc1Cl)C(=O)c1ccccc1	50µM*	?	14µM*	7	?	?
C=CCNCc1cc(=O)n2c(-c3ccccc3)csc2n1	3.5µM*	50µM*	?	1	?	3
CCCOc1ccc(CC2C(=O)Nc3ccc(Br)cc32)cc1 (stereo not given)	-32%	-33%	-17%[59 µM]	nt	-5%	nt
CCOC(=O)c1c(C)oc2ncnc(N3CCN(c4ccccc4)CC3)c12	-30%	-14%[57.1 µM]	-11%[59 µM]	nt	-6%	nt
COc1cccc(CN2CCN(Cc3cc(OC)c(OC)cc3[N+](=O)[O-])CC2)c1	0.79µM*	?	7.9µM*	-18	-52%	-12
SMILES	JMJD2A Tudor	BAZ2B inh	G9a block	CtBP-E1A blk	HP1b chromo inh	Six1-Eya2 blk
O=C(C[n+]1ccccc1)N/N=C/c1cc(Br)ccc1O	22µM*	10µM*	0%	0	38%	-88*
COC(=O)c1sc2ccccc2c1S(=O)(=O)N1CCN(c2ccc(C(C)=O)cc2)CC1	-18%	-33%	?	nt	12%	nt
O=C(c1ccco1)n1nc(-c2ccccc2)nc1NCc1ccc(F)cc1	2%	6%	12%[59 µM]	nt	41%	nt
Cc1ccccc1/C=N/n1c(COc2ccccc2)n[nH]c1=S	-7%	-1%	2µM*	3	-2%	-2
Cc1ccc(-c2c(C)cc3oc(=O)cc(-c4ccccc4)c3c2C)cc1	-16%	nt	36%	3	22%	0
CC(C)(C)OC(=O)N1CCC(c2c(C(=O)N3CCN(c4ccccn4)CC3)cnn2-c2ccccc2Cl)CC1	-17%	4%[57.1 µM]	-28%[59 µM]	nt	36%	nt
COc1ccc(C2Nc3ccccc3C(=O)N2c2cccc3ccccc23)cc1COc1c(C)cccc1C (stereo not given)	-25%[57.1 µM]	nt	nt	nt	17%[57 µM]	nt
COc1ccc(NC(=O)CSc2nc(-c3ccc(F)cc3)c3cccc(C)c3n2)cc1	-23%	1%	-22%[59 µM]	nt	-1%	nt
CCNc1ncc2nc(-c3ccc(Cl)cc3)c(=O)n(C)c2n1	nt	nt	-5%[0.501 µM]	nt	nt	nt
Cc1ccc(OCC(=O)c2cc(C)n(C)c2C)c([N+](=O)[O-])n1	-29%	56µM*	?	-7	1%	-15
CCOc1ccc(CCNC(=O)c2ccc3c(c2)N(Cc2ccccc2)C(=O)c2ccccc2S3=O)cc1OCC (stereo not given)	-35%	-13%	-42%[59 µM]	nt	6%	nt
Cc1oc(-c2cccs2)nc1CS(=O)CC(=O)NCCCOC(C)C (stereo not given)	-11%	5%	?	8	45%	1
Cc1ccc(NC(=O)Cn2nnc(C(=O)NCCc3ccccc3)c2N)c(C)c1	11µM*	?	-13%[59 µM]	-12	13%	5
COc1ccc(C(=O)Nc2ccc3c(c2)N(C2CCCC2)C(=O)c2ccccc2S3)cc1OC	-30%	-17%	-2%[59 µM]	nt	15%	nt
Cc1ccccc1NC(=S)N/N=C1\CC(C)(C)Oc2ccc(O)cc21	40µM*	?	35µM*	?	?	-28
O=C(Oc1ccc2c(c1)OCO2)c1cc2c(s1)CCC2	32µM*	-126%	-31%[59 µM]	15	?	-2
Clc1ccc(-c2nn3c(-c4cc(-c5ccccc5)n[nH]4)nnc3s2)cc1	12%[57.1 µM]	nt	nt	nt	10%[57 µM]	nt
Cc1ccc(N(CC(=O)NCCc2ccccc2C)S(=O)(=O)N(C)C)cc1	-8%	-4%	-38%[59 µM]	nt	45%	nt
Nc1nc(=S)c2ncn([C@@H]3O[C@H](CO)[C@@H](O)[C@H]3O)c2[nH]1	5µM*	?	1.8µM*	2	?	2
CN(C)c1ccc(NC(=O)Cn2cc(S(=O)(=O)Cc3cccc(Cl)c3)c3ccccc32)cc1	-34%	-24%	?	nt	-1%	nt
COc1ccc(C2/C=C\CN(CC3CCCCC3)C(Cc3ccccc3)C(=O)N2Cc2ccc(F)cc2)cc1 (stereo not given)	-15%	nt	nt	nt	38%	nt
CCc1nnc(NS(=O)(=O)c2ccc(NC(=S)NC(=O)/C=C/c3ccc([N+](=O)[O-])cc3)cc2)s1	3%	?	35µM*	3	42%	0
